Bioassay records from PubChem.
This is a sample that favours compounds with a hit; in the whole collection about 1.6% have one here.
KCNQ2 enhance: potentiators of rat KCNQ2 potassium channel; 0.54% of 310,000 active; CHO-K1 KCNQ2, FluxOR thallium flux fluorescence; hits give high values; O88943; B-score at 10 µM;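 active means fluorescence ratio B-score at least 3 SD of library B-scores, with initial fluorescence B-score within 3 of them, cut at about 5.3 in these data; same plate scores as AID 2156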;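 further: B-score of peak minus minimum over baseline fluorescence ratio after K+ and Tl+ stimulus; positive B-score means potentiation of KCNQ2 with more thallium influx and brighter signal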
KCNQ2 inh: inhibitors of rat KCNQ2 potassium channel; CHO-K1 KCNQ2, FluxOR thallium flux, 20 min; hits give low values; B-score at 10 µM; 1.1% of 310,000 active;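 active means fluorescence ratio B-score at most minus 3 library SDs, with starting brightness B-score within 2 library SDs, cut at about -5.5 in these data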
Kir21 conf inh: confirmation of mouse Kir2.1 potassium channel inhibitors; Tl flux remaining, % of negative control (hits give low values), % at 10 µM; AID 2032; 41% of 2,300 active; Kir2.1-expressing cells, FluxOR thallium flux fluorescence; hits give low values; shares compounds with KCNQ2 enhance;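 active means Primary-screen hit whose thallium flux fell at least 3 control SD below untreated wells in both duplicates, with normal baseline fluorescence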;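 further: 0% = blank wells without stimulus and 100% = stimulated no-compound controls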
HEK293 Tl flux: counter-screen for Kir2.1 inhibitors: effect in parental HEK293 cells. shares compounds with KCNQ2 enhance. AID 2105. FluxOR signal as % of negative control (100 = no effect), % at 10 µM. FluxOR thallium flux fluorescence; 0% = unstimulated blank wells. 19% of 2,300 active;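 active means dye signal at least 3 control SD above or below untreated wells in both duplicates, raw fluorescence within 3, either direction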;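 further: percent is based on the flux ratio of peak minus minimum fluorescence over baseline F0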
CHO-K1 ctr: counter-screen for KCNQ2 potentiators: effect in parental CHO-K1 cells; shares compounds with KCNQ2 enhance; FluxOR thallium flux fluorescence; zero = vehicle mean+3SD, 100% = vehicle-minus-blank window; activity increase over 3SD of controls, % at 10 µM; 43% of 1,200 active; AID 2282;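 active means signal rise of at least 3 SD above the untreated control mean, in both duplicate wells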;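 further: counter screen of KCNQ2 potentiator hits so any rise reflects channel-independent effects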
KCNQ1 pot spec: tests whether KCNQ2 potentiators also act on human KCNQ1; CHO KCNQ1 stable, FluxOR thallium flux fluorescence; beyond 3SD, as % of vehicle-control signal; activation over 3SD threshold, % at 10 µM; shares compounds with KCNQ2 enhance; 28% of 1,200 active; AID 2283;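 active means fluorescence ratio rise of at least 3 SD of vehicle wells above their mean, in both replicate wells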;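 further: 0% = vehicle mean plus 3 SD and 100% = vehicle minus unstimulated blank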
KCNQ2 pot conf: rat KCNQ2 channel potentiator confirmation. shares compounds with KCNQ2 enhance. 68% of 1,200 active. potentiation, less the hit threshold, % at 10 µM. CHO-KCNQ2 cells, FluxOR thallium flux fluorescence;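 active means fluorescence ratio rising 3 SD or more over the vehicle control mean in both replicates, plus primary screen hit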;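 further: peak minus minimum thallium fluorescence divided by baseline after K/Tl stimulus; 0% = vehicle mean plus 3 SD and 100% = vehicle minus unstimulated blank difference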
Kir2-1 sel: tests whether KCNQ2 potentiators also affect mouse Kir2.1; shares compounds with KCNQ2 enhance; HEK293 Kir2.1, FluxOR thallium flux fluorescence; activity over 3SD threshold, % at 10 µM; 2% of 1,200 active;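 active means fluorescence ratio rise of at least 3 SD above the vehicle-control mean, seen in both replicates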;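 further: 0% = vehicle mean plus 3 SD and 100% = vehicle minus no-stimulus blank window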
KCNQ2 W236L MoA: rat KCNQ2 W236L mutant potentiation by KCNQ2 potentiators | shares compounds with KCNQ2 enhance | CHO KCNQ2-W236L, automated patch clamp current | current increase over 3SD of negative controls (%), hits give high values, % at 25 µM | 10% of 940 active;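 active means current increase at least 3 SD of the untreated controls above them in both duplicate recordings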
Target sequence (O88943 whole entry W236L, looked up): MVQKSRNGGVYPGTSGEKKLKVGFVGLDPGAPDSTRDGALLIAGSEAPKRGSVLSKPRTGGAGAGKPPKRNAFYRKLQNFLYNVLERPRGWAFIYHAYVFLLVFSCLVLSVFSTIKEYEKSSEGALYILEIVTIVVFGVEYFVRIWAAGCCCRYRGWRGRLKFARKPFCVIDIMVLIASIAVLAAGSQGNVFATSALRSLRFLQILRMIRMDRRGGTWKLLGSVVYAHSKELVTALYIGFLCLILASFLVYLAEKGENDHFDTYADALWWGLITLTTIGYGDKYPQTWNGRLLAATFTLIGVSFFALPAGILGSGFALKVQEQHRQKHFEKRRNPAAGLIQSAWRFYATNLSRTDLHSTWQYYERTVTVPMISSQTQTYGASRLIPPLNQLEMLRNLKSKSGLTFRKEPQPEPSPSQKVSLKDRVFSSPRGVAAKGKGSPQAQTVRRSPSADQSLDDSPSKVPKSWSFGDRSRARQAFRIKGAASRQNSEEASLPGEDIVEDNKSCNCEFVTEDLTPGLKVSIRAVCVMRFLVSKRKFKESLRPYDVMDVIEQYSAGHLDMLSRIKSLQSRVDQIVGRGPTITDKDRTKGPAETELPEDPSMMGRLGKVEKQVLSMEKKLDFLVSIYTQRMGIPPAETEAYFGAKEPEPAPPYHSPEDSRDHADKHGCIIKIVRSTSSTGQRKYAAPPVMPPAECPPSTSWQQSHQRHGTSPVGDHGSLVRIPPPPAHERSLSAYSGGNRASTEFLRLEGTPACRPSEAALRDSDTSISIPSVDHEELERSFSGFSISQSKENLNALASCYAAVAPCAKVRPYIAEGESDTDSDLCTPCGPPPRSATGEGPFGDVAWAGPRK
* hit, by the source's call; i = inactive; nt = no result shown; + = active, no number; ! = a repeat was not active.

SMILES | KCNQ2 enhance | KCNQ2 inh | Kir21 conf inh | HEK293 Tl flux | others
CCN1/C(=C\c2ccc3cc(C)ccc3[n+]2CC)Sc2cc(C)c(C)cc21 | nt | i | nt | nt
Cc1ccc(OCc2ccc(C(=O)NN)o2)cc1C | nt | i | nt | nt
O=C(NCCNCc1ccc(F)cc1)c1ccco1 | 1.2 | i | nt | nt
c1ccc(CSc2nnc(-c3cccs3)n2Cc2ccco2)cc1 | -6 | -6* | 65%* | i
CCOC(=O)C1=C(C)NC(=O)NC1c1ccc(-c2ccc(Cl)cc2)o1 (configuration not stated) | 0.05 | i | nt | nt
CC(C)C(=O)NCC(c1ccc2c(c1)OCO2)N1CCOCC1 (configuration not stated) | 0.01 | i | nt | nt
COc1cccc(OCc2cc(C(=O)NC(C)c3cnn(C)c3C)no2)c1 (configuration not stated) | 0.27 | i | nt | nt
O=c1c2ccc(Cl)cc2nc(-c2cccc(C(F)(F)F)c2)n1O | 18* | i | i | 498%* | CHO-K1 ctr=-12;KCNQ1 pot spec=-13;KCNQ2 pot conf=66*;Kir2-1 sel=4.2*;KCNQ2 W236L MoA=i
O=C(O)CCCNC(=O)Nc1ccccc1 | 0.71 | i | nt | nt
O=S(=O)(c1ccccc1)N1CCCc2ccccc21 | nt | i | 64%* | i
CCN(CC(=O)Nc1ccc(C(=O)OC)cc1)C1CCCCC1 | nt | i | nt | nt
CC1(NC(=O)c2cccc(S(=O)(=O)N3CCN(c4ccc(F)cc4)CC3)c2)CCS(=O)(=O)C1 (configuration not stated) | 0.01 | i | nt | nt
CCOc1cc(CNCc2ccncc2)cc(Br)c1OCc1ccccc1F | nt | i | 52%* | i
COc1ccccc1CNC(=O)c1n[nH]c2ccccc12 | 0.13 | i | nt | nt
CCC(=O)N(CCC(c1ccccc1)c1ccco1)Cc1cccs1 (configuration not stated) | -14 | -14* | 62%* | i
CCc1ccc(OCC(=O)NCc2ccco2)c(Br)c1 | 7.8* | i | i | i | CHO-K1 ctr=-25;KCNQ1 pot spec=-14;KCNQ2 pot conf=22*;Kir2-1 sel=-21;KCNQ2 W236L MoA=i
CCOC(=O)C1CCN(Cc2cccc(Oc3ccccc3)c2)CC1 | nt | i | 27%* | i
O=C1NC(=S)SC1=C1CCCCCC1 | 23* | i | i | 357%* | CHO-K1 ctr=40*;KCNQ1 pot spec=7.2*;KCNQ2 pot conf=57*;Kir2-1 sel=-26;KCNQ2 W236L MoA=i
CCCCCN(C(=O)CCC(=O)OCc1ccc(C(C)C)cc1)c1c(N)n(CCCC)c(=O)[nH]c1=O | nt | i | nt | nt
CCCn1c(=S)[nH]c2sc3c(c2c1=O)CCCC3 | 10* | i | i | 342%* | CHO-K1 ctr=-5;KCNQ1 pot spec=40*;KCNQ2 pot conf=27*;Kir2-1 sel=-6;KCNQ2 W236L MoA=i
CC(=O)/C=C/n1c(=S)oc2ccccc21 | 5.4* | i | i | i | CHO-K1 ctr=-4;KCNQ1 pot spec=-10;KCNQ2 pot conf=-12;Kir2-1 sel=-31
CC1=CCC(/C=N\Nc2nnc3c(n2)[nH]c2ccccc23)CC1 (configuration not stated) | nt | i | nt | nt
CCn1c(SCC(=O)OCc2ccccc2)nnc1-c1ccco1 | nt | i | i | i
Cc1ccc(S(=O)(=O)N2CCOCC2)cc1C(=O)OCC(=O)NC1CCS(=O)(=O)C1 (configuration not stated) | 0.51 | i | nt | nt
Cn1c(N)c(C(=O)c2ccc(Cl)cc2)c(=O)n(C)c1=O | 1.1 | i | nt | nt
SMILES | KCNQ2 enhance | KCNQ2 inh | Kir21 conf inh | HEK293 Tl flux | others
CN(Cc1ccc(F)cc1)C(=O)c1sccc1-c1ccccc1 | nt | i | 64%* | i
Cc1cccc(OCC(O)Cn2c(=N)n(Cc3ccccc3)c3ccccc32)c1 (configuration not stated) | nt | i | 32%* | i
O=C(NN=C(Cc1ccccc1)Cc1ccccc1)c1ccccc1O | 1.4 | i | nt | nt
Cn1cc([C@@H]2C[C@H]3CN(C4CCCC4)C(=O)[C@]34CCCN24)c(-c2ccccc2)n1 | nt | i | nt | nt
Fc1ccc(CNCCC(Cc2ccccc2)c2ccco2)cc1 (configuration not stated) | nt | i | 18%* | 70%*
Brc1ccc2c(c1)CN1CCCC1=N2 | nt | i | nt | nt
O=C(NCC(O)CO)c1csc(Nc2cccc3ccccc23)n1 (configuration not stated) | 0.43 | i | nt | nt
CCOc1ccc(N(CC(=O)N2CCCCCC2)S(C)(=O)=O)cc1 | nt | i | nt | nt
CC(C)c1ccc2nc(NC(=O)C3CC3)sc2c1 | 5.6* | i | i | 68%* | CHO-K1 ctr=21*;KCNQ1 pot spec=-8;KCNQ2 pot conf=28*;Kir2-1 sel=-32;KCNQ2 W236L MoA=27%*
Nc1ccccc1C(=O)NNc1ncc(C(F)(F)F)cc1Cl | nt | i | nt | nt
O=C(COC(=O)Cc1ccc(Cl)cc1)Nc1ccc(OC(F)F)cc1 | nt | i | nt | nt
CC1=NN(C(N)=S)C(=O)C1N=Nc1ccccc1Cl (configuration not stated) | nt | i | nt | nt
CCC(=O)NCCc1nc2cc(NC(=O)c3ccc(F)cc3)ccc2n1C | nt | i | nt | nt
CCc1ccc(CN2CCCC(C(=O)Nc3ccccc3-c3ccc(OC)cc3)C2)o1 (configuration not stated) | -6.1 | -6.1* | i | i
COC(=O)c1ccc(C(=O)NN)cc1 | nt | i | nt | nt
O=C(NCC(c1ccco1)N1CCc2ccccc2C1)c1ccccc1 (configuration not stated) | nt | i | nt | nt
CCOc1ccc(Cl)cc1CNCCCSc1ncccn1 | nt | i | nt | nt
COc1ccc(N=Cc2cccc(C)c2O)cc1Cl | 0.04 | i | nt | nt
COc1cccc(C(=O)NCc2ccco2)c1 | 8.9* | i | i | 74%* | CHO-K1 ctr=-10;KCNQ1 pot spec=-12;KCNQ2 pot conf=-31;Kir2-1 sel=-45
O=C(NC(=Nc1nc2ccccc2o1)NC(=O)c1ccccc1)c1ccccc1 | nt | i | nt | nt
CCc1nc(C)cn1S(=O)(=O)c1ccc(Cl)c(Cl)c1Cl | nt | i | nt | nt
Oc1ccc(COCc2ccccc2)c2cccnc12 | 5.9* | i | i | i | CHO-K1 ctr=15*;KCNQ1 pot spec=-13;KCNQ2 pot conf=1.0*;Kir2-1 sel=-46;KCNQ2 W236L MoA=i
COc1cc(OC)cc(C(=O)NNc2nc3cc4c(cc3s2)OCO4)c1 | 2.1 | i | nt | nt
O=C(O)CCC(=O)NNC(=O)CCC1CCCCC1 | 0.21 | i | nt | nt
OCC1(Cc2cccc(Cl)c2)CCCN(Cc2ccc(F)c(F)c2)C1 (configuration not stated) | nt | i | nt | nt
O=C(CSc1c2c(nc3cc(Cl)ccc13)CCCC2)NCc1ccco1 | nt | i | 57%* | i
CC(C)CCN(Cc1ccco1)S(=O)(=O)c1csc(C(N)=O)c1 | nt | i | 58%* | i
CCOC(=O)c1n[nH]n2c1nc(=S)c1ccccc12 | 8.2* | i | i | 391%* | CHO-K1 ctr=-24;KCNQ1 pot spec=-13;KCNQ2 pot conf=43*;Kir2-1 sel=1.3*;KCNQ2 W236L MoA=i
CN1CCN(S(=O)(=O)c2cccs2)CC1 | 0.11 | i | nt | nt
Cc1ccc(S(=O)(=O)NCCC(=O)NCC(=O)Nc2c(C)cccc2C)cc1C | nt | i | nt | nt
